Tau FP inhib: inhibitors of human tau fibril formation. 0.39% of 280,000 active. AID 1468. K18 P301L tau heparin fibrillization, Alexa594 FP, 6 h. Potency, µM (doses to about 57.7 µM), without a hit: at the top dose activity, negative = inhibition, most hits filed as inhibitors; also: nearly all actives have a fitted effect of over 55% in size
Target sequence (P10636 561-689 P618L limits assumed): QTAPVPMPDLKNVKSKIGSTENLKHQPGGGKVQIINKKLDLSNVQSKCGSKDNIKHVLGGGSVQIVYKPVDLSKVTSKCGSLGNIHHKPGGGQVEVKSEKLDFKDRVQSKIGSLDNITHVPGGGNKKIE
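Human K18 P301L fragment (15 uM unlabeled plus 0.24 uM Alexa 594-labeled) in 100 mM sodium acetate pH 7 with compound, aggregation induced by 20 uM heparin for 6 hr at 37 C. ThT (30 uM) added for 1 hr, then Alexa 594 FP read.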
TRb-SRC2 inh: inhibitors of human thyroid hormone receptor beta-SRC2 interaction; TRbeta-SRC2 peptide binding, fluorescence polarization; receptor liganded with 1 µM T3; Potency, µM (doses to about 106 µM), for the others: top-dose activity change, negative = inhibition, actives largely listed as inhibitors; AID 1469; P10828; 0.065% of 280,000 active;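 also: plate controls were bound peptide for no effect and peptide without receptor for full effect; nearly all actives have a fitted effect of over 50% in size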
Target sequence (P10828 whole entry, looked up): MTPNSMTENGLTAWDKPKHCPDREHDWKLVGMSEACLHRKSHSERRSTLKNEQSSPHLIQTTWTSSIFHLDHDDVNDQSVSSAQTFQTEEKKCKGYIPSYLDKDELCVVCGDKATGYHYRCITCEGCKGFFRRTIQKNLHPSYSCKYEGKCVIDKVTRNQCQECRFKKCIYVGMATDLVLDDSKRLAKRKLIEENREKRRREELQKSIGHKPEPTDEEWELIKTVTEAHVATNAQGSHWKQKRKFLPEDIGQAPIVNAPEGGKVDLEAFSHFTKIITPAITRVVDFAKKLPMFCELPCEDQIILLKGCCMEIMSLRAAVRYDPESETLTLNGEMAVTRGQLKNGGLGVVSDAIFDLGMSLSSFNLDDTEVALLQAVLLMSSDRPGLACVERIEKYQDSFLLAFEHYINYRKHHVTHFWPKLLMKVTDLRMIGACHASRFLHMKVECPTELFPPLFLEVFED
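A fluorescence polarization screen tested compounds at multiple concentrations against complex formation between 0.6 uM TRb ligand-binding domain and 20 nM Texas Red SRC2 peptide, with 1 uM T3 present; readout after 5 hr.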
Tau ThT inhib: blocks human tau fibril formation measured by thioflavin T; P10636; recombinant tau K18 P301L, heparin-induced fibrillization, ThT fluorescence; Potency, µM (doses to about 57.4 µM), for the others: at the top dose activity, negative = inhibition, usual class: inhibitors; 2.1% of 270,000 active; AID 1460; also: nearly all actives have a fitted effect of over 55% in size
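Heparin-induced fibrillization of the P301L-mutant K18 repeat-domain fragment of human tau was followed by ThT binding in quantitative high-throughput format.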
Tau fluor counter: counter-screen for tau fibril formation inhibitors; tau K18 P301L Alexa594 fluorescence, heparin fibrillization; Potency, µM (highest dose often 57.7 µM), without a hit: top-dose activity change, negative = decrease; 0.93% of 280,000 active; also: nearly all actives have a fitted effect of over 55% in size
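Human tau K18 P301L (15 uM unlabeled, 0.24 uM Alexa 594-labeled) in 100 mM sodium acetate pH 7 with 20 uM heparin, 6 hr at 37 C. ThT 30 uM added, 1 hr ambient; Alexa 594 FP and total fluorescence read at 555/632 nm.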
TexasRed fluor: alters Texas Red total fluorescence, flagging assay interference. TRb/SRC2 Texas Red total fluorescence interference. Potency, µM (series often up to 106 µM), for inactives: at the top dose fluorescence change, negative = quenching. 0.29% of 280,000 active; active = well fitted curve in either direction with a large enough effect; inconclusive = small, poorly fitted or top-dose-only effect
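Human TRβ ligand-binding domain (0.6 uM) and Texas Red SRC2 peptide (20 nM) in Tris buffer with 1 uM T3 and 5% DMSO were incubated with pinned compound for 5 hr at ambient temperature. Total fluorescence was computed as S + 2P (555/632 nm).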
Active calls of the source: *; ? = inconclusive; · = no result shown; ! = a repeat was not active; [ ] = dose if it differs, or a comment. Most compounds without a hit are left out; they make up all but 3.1% or so of the library. Unless noted, calls follow the shape of the dose curve; as a rule, active = well fitted curve in the direction sought with a large enough effect; inconclusive = small, poorly fitted or top-dose-only effect, or another doubt; inactive = no such curve, though single readings can be large; an effect the other way counts as inactive or inconclusive. Unless noted, % is scaled to controls: 0 for no effect and ±100 for the full control effect; potency is read from the fitted curve at half-maximal effect.

SMILES | Tau FP inhib | TRb-SRC2 inh | Tau ThT inhib | Tau fluor counter | TexasRed fluor
Cc1ccc(OCC(=O)N2CCN(CCc3ccncc3)CC2)cc1 | 2.1% | -0.7% | -6.1% | -0.8% | -10.8%
O=CC(Br)P(=O)(N1CCOCC1)N1CCOCC1 (stereo not drawn) | 25.1µM* | 1.5% | 10µM* | ? | -1.2%
C=C1CC[C@H](O)C/C1=C/C=C1\CCC[C@]2(C)[C@@H]([C@H](C)CCCC(C)C)CC[C@@H]12 | ? | -13.7% | 22.4µM* | -22.4% | 3.1%
CCOP(=O)(OCC)SCSCC | · | -1.5%[201 µM] | · | · | 0.3%[201 µM]
N#CC(C#N)=NNc1ccc(OC(F)(F)F)cc1 | ? | -7.4% | 7.94µM* | ? | -5.6%
CC1=C(O)C(=O)[C@H]2O[C@@H]2C1=O | 3.98µM* | -1.9% | 2µM* | ? | -4.1%
COc1c(C(C)(C)C)cc([N+](=O)[O-])c(C)c1[N+](=O)[O-] | · | 3.6% | · | · | 0.4%
COCCOC(=O)C1=C(C)OC(N)=C(C(=O)OC)C12C(=O)Nc1ccccc12 (stereo not drawn) | ? | 6.1% | 39.8µM* | -20.8% | 0.1%
CC(C)c1cc2c(c(O)c1O)[C@]1(C(=O)O)CCCC(C)(C)C1CC2 (stereo partly drawn) | ? | 3.5% | 28.2µM* | ? | -2.4%
C#CCN1C(=O)COc2cc(F)c(N3C(=O)C4=C(CCCC4)C3=O)cc21 | · | -3.5%[201 µM] | · | · | -12.1%[201 µM]
O=C1NC(=O)C(=CN2CCc3ccccc32)C(=O)N1 | ? | 13.0% | 10µM* | -19.7% | -1.0%
Cc1ccccc1N1C(=O)NC(=O)/C(=C\c2cc(Br)c(N3CCOCC3)o2)C1=O | ? | 2.5% | 15.8µM* | -18.6% | 25.2%
CCC(C)N1C(=O)/C(=C/c2ccc3c(c2)CCN3CCCCl)C(=O)NC1=S (stereo not drawn) | ? | -4.0% | 31.6µM* | ? | -41.5%
CCN1C(=O)C(=Cc2cc(C)n(C3CC3)c2C)C(=O)N(CC)C1=S | -3.8% | -6.0% | ? | -5.2% | -2.5%
O=C=Nc1ccc(Cl)cc1 | · | -2.4%[201 µM] | · | · | -6.1%[201 µM]
Cc1ccccc1N1C(=O)NC(=O)/C(=C/c2ccc(N3CCOCC3)o2)C1=O | -4.6% | 4.6% | -25.3% | -2.5% | 1.8%
Cc1cccc(N=Cc2c(O)n(-c3ccccc3C)c(=O)[nH]c2=O)c1 | -11.8% | 10.6% | -21.0% | -17.4% | 1.3%
O=C(Nc1ccccc1)Nc1cnns1 | · | 4.8%[201 µM] | · | · | -2.0%[201 µM]
[Cu+2].[O-]c1cccc2cccnc12.[O-]c1cccc2cccnc12 | · | 3.8%[201 µM] | · | · | -2.1%[201 µM]
CC(=O)OC1C[C@@]2(C)C(c3ccoc3)C[C@H]3O[C@@]32[C@@]2(C)C(=O)C(O)=C3C(C)(C)C(=O)C=C[C@]3(C)C12 (stereo partly drawn) | ? | -4.4% | 8.91µM* | -17.0% | 0.2%
CC1=NNC(=O)N(/N=C/c2cccnc2)C1 | · | -4.2%[201 µM] | · | · | -3.4%[201 µM]
CN1CCc2nc3sc(C#N)c(N)c3c(-c3cccs3)c2C1 | ? | -0.5% | 28.2µM* | ? | -9.1%
O=[N+]([O-])/C=C/c1ccccc1 | · | 2.8% | · | · | 0.9%
CC1=NN(c2ccccc2)C(=O)C1/C=C1/C(=O)NC(=O)N(c2cccc(C)c2)C1=O (stereo not drawn) | -2.2% | -10.3% | ? | -19.6% | 1.6%
CN1COCN(Cc2cnc(Cl)s2)/C1=N\[N+](=O)[O-] | · | -1.0%[201 µM] | · | · | 3.3%[201 µM]
SMILES | Tau FP inhib | TRb-SRC2 inh | Tau ThT inhib | Tau fluor counter | TexasRed fluor
COC(=O)/C=C(\C)OP(=O)(OC)OC | · | -2.7%[201 µM] | · | · | -1.1%[201 µM]
CCC[CH2][Sn]1([CH2]CCC)[O]C(=O)C=CC(=O)[O]1 | · | -7.8%[201 µM] | · | · | -4.2%[201 µM]
c1ccc(OP(Oc2ccccc2)Oc2ccccc2)cc1 | · | 2.1%[201 µM] | · | · | -1.5%[201 µM]
CN1CCN(Cc2nc3ccccc3n2C)CC1 | -1.6% | -14.8% | -10.5% | -2.6% | 1.3%
O=C(O)c1cccc2c1NC(c1cccc([N+](=O)[O-])c1)C1CC(Sc3ccccc3[N+](=O)[O-])C(Cl)C21 (stereo not drawn) | ? | 5.0% | 31.6µM* | ? | -6.9%
C/C=C/C/C=C/CCC(=O)[C@H]1O[C@H]1C(N)=O | ? | ? | ? | -19.0% | 2.1%
O=C1NC(=O)N(c2ccccc2)C(=O)/C1=C\c1ccc([N+](=O)[O-])o1 | ? | 8.1% | 17.8µM* | ? | 17.3%
O=c1cc(-c2ccc(O)c(O)c2)oc2cc(O)cc(O)c12 | 7.2% | 15.4% | 12.6µM* | ? | ?
N#CC(C#N)=NNc1ccc(S(=O)(=O)N2CCCC2)cc1 | 15.1% | 6.4% | 17.8µM* | -28.0% | -11.3%
O=c1[nH]c(=S)n(C2CC2)c(O)c1/C=N/Nc1ccccc1 | ? | 7.4% | 11.2µM* | -29.0% | 10.3%
CCOc1ccc(Cc2c(O)[nH]c(=O)[nH]c2=O)cc1 | 25.1µM* | -19.9% | 28.2µM* | -14.4% | 1.1%
CNC(=O)O/N=C(\SC)C(=O)N(C)C | · | -8.6%[201 µM] | · | · | -3.1%[201 µM]
O=c1c(O)c(-c2ccc(O)c(O)c2)oc2cc(O)cc(O)c12 | ? | 5.6% | 12.6µM* | 10µM*[quencher] | ?
CCC(C)n1c(O)c(/C=N/Nc2ccccc2)c(=O)[nH]c1=S (stereo not drawn) | -8.4% | -2.4% | 17.8µM* | ? | 0.4%
O=c1[nH]c(=S)[nH]c(O)c1N=Nc1ccc(-c2ccccc2)cc1[N+](=O)[O-] | -10.6% | 0.9% | 3.98µM* | ? | -11.3%
O=C1NC(=O)C(=Cc2coc3ccccc3c2=O)C(=O)N1 | ? | -5.1% | ? | -18.5% | -0.1%
CNC(=O)/C=C(\C)OP(=O)(OC)OC | · | -3.8%[201 µM] | · | · | 0.6%[201 µM]
CC12C=CC(=O)C=C1CCC1C2=CCC2(C)C1CC[C@@H]2C(=O)CN1CCN(c2cc(N3CCCC3)nc(N3CCCC3)n2)CC1 (stereo partly drawn) | ? | -15.9% | 7.08µM* | -13.4% | 0.6%
C#CCC1=C(C)[C@H](OC(=O)[C@H]2[C@H](C=C(C)C)C2(C)C)CC1=O | · | 3.4%[201 µM] | · | · | -1.8%[201 µM]
Brc1ccc(Br)cc1 | · | -5.1%[201 µM] | · | · | 2.5%[201 µM]
Cn1c(NN=O)nc2ccccc21 | -9.1% | 2.6% | 17.8µM* | ? | 1.0%
CC1(C)[C@H](C=C(Cl)Cl)[C@H]1C(=O)O[C@H](C#N)c1ccc(F)c(Oc2ccccc2)c1 | · | 3.8%[201 µM] | · | · | -1.5%[201 µM]

High-throughput results (PubChem BioAssay)
